{"source": "PubChem BioAssay", "note": "A number with no mark means an inactive call.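 How the source made its calls: active means z-score of at least 1.8 in each of two replicates, scored against plate mean and spread of sample wells; inactive means the rest.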", "data": [{"test": "viability rescue of complex I mutant cybrids, primary screen, cell-based, galactose medium, ATP luminescence (AID 1645843);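 further: positive z means more ATP and so rescue of galactose-driven cybrid death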", "details": "complex I mutant cybrid cells, 72 h, stronger effect = higher value", "values": [{"smiles": "Cc1nsc(NC(=O)NC(C)c2ccc(Cl)cc2)n1", "note": "(stereo not given)", "z-score": -0.26}, {"smiles": "CN(C)Cc1cn(C2CCN(C(=O)C3CCCCCC3)CC2)nn1", "z-score": -0.49}, {"smiles": "OCCCCCNc1nccc(-c2cnn(-c3ccccc3F)c2)n1", "z-score": -0.905}, {"smiles": "CC(C)C1C(=O)N(C)CCN1C(=O)C1(C)CC1", "note": "(stereo not given)", "z-score": -0.54}, {"smiles": "COC(C)(C)CCCC(C)CCN1CCC(n2cc(C(C)(C)N)nn2)CC1", "note": "(stereo not given)", "z-score": -0.52}, {"smiles": "OCCCCCNCC1(N2CCOCC2)CCCCCC1", "z-score": -0.47}, {"smiles": "CCC(CO)n1cnc2sc3c(c2c1=O)CCCCC3", "note": "(stereo not given)", "z-score": 1.99}, {"smiles": "COc1ccc(-c2nc(N)nc(Nc3ccc(C)cc3)n2)cc1F", "z-score": -0.745}, {"smiles": "O=c1cc(-c2ccccc2Cl)nc(-c2ccc(CN3CCC[C@@H](O)C3)cc2)[nH]1", "z-score": -0.605}, {"smiles": "CCn1c(C)nc2cc(OC3(C(=O)O)CCCCC3)ccc21", "z-score": -0.565}, {"smiles": "O=c1cc(CCn2cccn2)nc(-c2ccc(CN3CCC[C@@H](O)C3)cc2)[nH]1", "z-score": -0.025}, {"smiles": "c1ccc(-c2nc3c(cnn3C3CCCCC3)[nH]2)c(Cn2cccn2)c1", "z-score": 0.525}, {"smiles": "COc1ccc(CN[C@@H]2CS(=O)(=O)C[C@H]2O)cc1OCc1ccc(F)cc1", "z-score": -0.735}, {"smiles": "COC(=O)CCC1CCN(C(=O)CCC(C)C)CC1", "z-score": -0.56}, {"smiles": "NCCCNC1CCN(c2ccc(-c3cccc(F)c3)cc2)CC1", "z-score": -1.31}, {"smiles": "CC(C)C1=NOC(c2nc(C(C)c3ccccc3)no2)C1", "note": "(stereo not given)", "z-score": -0.83}, {"smiles": "CCC(C)C(c1nc(C(C)C)no1)N1Cc2ccccc2C1=O", "note": "(stereo not given)", "z-score": -0.17}, {"smiles": "NC(=O)NCc1cn(CC2CCN(C(=O)C3CCCCCC3)CC2)nn1", "z-score": -0.565}, {"smiles": "Cc1ccc(OCc2nnc(NC(=O)NCCc3cnc[nH]3)s2)cc1", "z-score": -0.48}, {"smiles": "CC(CCCC(C)(C)O)CCNCC1CCN(c2ccccc2)C1", "note": "(stereo not given)", "z-score": -0.605}, {"smiles": "CC(Oc1ccc2c(c1)OCO2)C(=O)N1CCCCC1CCN1CCCC1=O", "note": "(stereo not given)", "z-score": 1.73}, {"smiles": "CC(C)CCC(=O)N1CCCCC1CCc1ccc(O)cc1", "note": "(stereo not given)", "z-score": -0.375}, {"smiles": "CC(C)CCC(=O)N(C)CCCC1CCCC1", "z-score": -0.145}, {"smiles": "CC(C)CN(C)Cc1cn(C2CCN(C3CCCCCC3)CC2)nn1", "z-score": -0.485}, {"smiles": "CCC1(CC)CC1C(=O)N1CCC(n2cc(C3CCCCC3)nn2)CC1", "note": "(stereo not given)", "z-score": 0.07}, {"smiles": "CCCCc1cn(C2CCN(C(=O)C3CCCO3)CC2)nn1", "note": "(stereo not given)", "z-score": -0.535}, {"smiles": "COc1cccc(OC)c1-c1noc(CCN2C(=O)COc3ccccc32)n1", "z-score": 1.39}, {"smiles": "Cc1ccc2nc(-c3cnc(C(C)(C)C)nc3)cc(C(=O)N(C)C(C)C)c2c1", "z-score": -0.47}, {"smiles": "Cc1ccn(CCN2CCC(Oc3cccc(Cl)c3)CC2)n1", "z-score": 0.135}, {"smiles": "Cc1cc(C(=O)N2CCCC(C)C2)c2ccc(C)c(C)c2n1", "note": "(stereo not given)", "z-score": -0.505}, {"smiles": "CC(=O)N1CCN(C(=O)c2c(-c3ccccc3)nn(-c3ccccc3)c2C)CC1", "z-score": -0.38}, {"smiles": "CCCc1cc(C(=O)N2CCCC(Cn3cc(CC(C)C)nn3)C2)n[nH]1", "note": "(stereo not given)", "z-score": 1.21}, {"smiles": "COc1ccccc1-c1noc(Cn2ncc3ccccc32)n1", "z-score": 1.12}, {"smiles": "O=C1CCCc2occ(C(=O)N3CCc4[nH]nc(C5CCC5)c4C3)c21", "z-score": 0.15}, {"smiles": "COCCN(C)Cc1ccc(-c2nc(C)c(C)c(=O)[nH]2)cc1", "z-score": -0.545}, {"smiles": "Cc1ccc(C(=O)N2CCNC(=O)C2Cc2ccccc2)c(F)c1", "note": "(stereo not given)", "z-score": -0.535}, {"smiles": "Cc1ccc(-c2ncccc2OC2(C(=O)O)CCCC2)cc1C", "z-score": -0.735}, {"smiles": "FC(F)(F)c1cccc(Cc2noc(CCCN3CCCCC3)n2)c1", "z-score": 0.61}, {"smiles": "CCCCC1C(=O)N(C)CCN1C(=O)Nc1nnc(C(C)(C)C)s1", "note": "(stereo not given)", "z-score": -0.33}, {"smiles": "OC1(c2ccccc2)CCN(Cc2ccccc2Cl)C1", "note": "(stereo not given)", "z-score": -1.11}]}]}
